# Assay results as given in PubChem BioAssay (NCATS).
# “And” between values parts separate entries of the source, which are not always exact repeats. Identical values can stand only once. Inconclusive results are not listed. Where a call stands in place of a potency, no number is given. A number with no mark means an inactive call. The source made the active and inactive calls. The call rests on the fitted dose curve; in most records, active means well fitted inhibition curve with a large enough effect; inconclusive means small, poorly fitted or top-dose-only effect; inactive means flat fitted curve, though single readings scatter.
# What was measured:
# [1] = biological target: Glutathione peroxidase 1 (Homo sapiens) (UniProt P07203); experiment: Primary qHTS Assay for Inhibitors of Recombinant Selenoprotein Glutathione Peroxidase 1 (GPX1) (AID 1845191); further: nearly all actives have a fitted effect of over 65% in size; further: potency means the concentration at half of the fitted maximal effect
# Sequence of Glutathione peroxidase 1 (Homo sapiens) (P07203 whole entry, looked up): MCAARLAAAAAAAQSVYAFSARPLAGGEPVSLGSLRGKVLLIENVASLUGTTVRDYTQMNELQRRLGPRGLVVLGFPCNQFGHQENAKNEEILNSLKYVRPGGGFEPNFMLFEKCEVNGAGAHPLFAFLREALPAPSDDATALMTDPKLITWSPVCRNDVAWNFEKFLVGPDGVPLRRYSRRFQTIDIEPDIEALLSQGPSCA
# Procedure, shortened: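 GR-coupled readout: NADPH consumption tracked by fluorescence, ex 340/em 450 nm, at t=0 and after 15 min at RT. Final mix 10 nM GPX1, 1 mM GSH, 0.5 mM CHP, 0.5 mM NADPH, 100 nM GR, 0.01% BSA, following 30 min enzyme–compound preincubation.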
# [2] = biological target: Phospholipid hydroperoxide glutathione peroxidase GPX4 (Homo sapiens) (UniProt P36969); experiment: Primary qHTS Assay for Inhibitors of Recombinant Selenoprotein Glutathione Peroxidase 4 (GPX4) (AID 1845192); further: nearly all actives have a fitted effect of over 65% in size
# Sequence of Phospholipid hydroperoxide glutathione peroxidase GPX4 (Homo sapiens) (P36969 whole entry, looked up): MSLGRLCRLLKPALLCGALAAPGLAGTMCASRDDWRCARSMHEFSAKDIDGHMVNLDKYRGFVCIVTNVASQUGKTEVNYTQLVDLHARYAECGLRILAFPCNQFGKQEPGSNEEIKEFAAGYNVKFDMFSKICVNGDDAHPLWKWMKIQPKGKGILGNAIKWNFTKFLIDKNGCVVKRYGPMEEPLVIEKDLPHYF
# Procedure, shortened: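 Steps: GPX4 plus compound, 30 min RT; add GR/GSH/NADPH master mix; start with cumene hydroperoxide; read 340/450 nm fluorescence at 0 and 15 min. Finals were 200 nM GPX4, 1 mM GSH, 0.5 mM CHP, 0.5 mM NADPH, 100 nM GR.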
# [3] = qHTS profiling for inhibitors of Plasmodium falciparum proliferation (AID 504749); further: nearly all actives have a fitted effect of over 60% in size; conditions: P. falciparum in erythrocytes, SYBR Green DNA, 72 h; series mostly up to 28.7 µM
# Procedure, shortened: (§1)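 SYBR Green fluorescence (ex 485 nm, em 535 nm) reports parasite DNA after 72 h compound exposure of infected red cells at 0.3% parasitemia, 2.5% hematocrit; signal normalized to 0.29 uM artemisinin and vehicle wells.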
# 3D7 = experiment: as above; conditions: P. falciparum in erythrocytes, SYBR Green DNA, 72 h; series mostly up to 28.7 µM
# Procedure, shortened: as §1
# 7G8 = experiment: as above; conditions: P. falciparum in erythrocytes, SYBR Green DNA, 72 h; series mostly up to 28.7 µM
# Procedure, shortened: as §1
# AA1029 = experiment: as above; conditions: P. falciparum in erythrocytes, SYBR Green DNA, 72 h; series mostly up to 28.7 µM
# Procedure, shortened: as §1
# AS120 = experiment: as above; conditions: P. falciparum in erythrocytes, SYBR Green DNA, 72 h; series mostly up to 28.7 µM
# Procedure, shortened: as §1
# ATS189 = experiment: as above; conditions: P. falciparum in erythrocytes, SYBR Green DNA, 72 h; series mostly up to 28.7 µM
# Procedure, shortened: as §1
# ATS95 = experiment: as above; conditions: P. falciparum in erythrocytes, SYBR Green DNA, 72 h; series mostly up to 28.7 µM
# Procedure, shortened: as §1
smiles,measurement,setting,value
S=C(S)N1CCCC1,Potency,[1],inactive
same,Potency,[2],inactive
O=c1oc(Cl)c(Cl)c2ccccc12,Potency,[1],inactive
same,Potency,[2],inactive
COC1(C2=NCCN2)COc2ccccc2O1 (centres undefined),Potency,[1],inactive
same,Potency,[2],inactive
CCn1c(=O)[nH]c2cc(Cl)c(Cl)cc21,Potency,[1],inactive
same,Potency,[2],inactive
CC#CCOC(=O)c1c(C)nc2sc3c(c2c1N)CCC(O)C3 (centres undefined),Potency,[1],inactive
same,Potency,[2],inactive
CC1=C(C(=O)O)N2C(=O)[C@@H](NC(=O)C(N)C3=CCC=CC3)[C@H]2SC1 (some centres undefined),Potency,[1],inactive
same,Potency,[2],inactive
CC(N)(C(=O)O)c1ccc(C(=O)O)cc1 (centres undefined),Potency,[1],inactive
same,Potency,[2],inactive
C=CC[C@H](N)C(=O)O,Potency,[1],inactive
same,Potency,[2],inactive
COc1ccc(CCn2nnnc2C2(c3ccc(C)cc3)CC2)cc1,Potency,[1],inactive
same,Potency,[2],inactive
COc1ccccc1N1CCN(CCCNc2c(C)c(=O)n(C)c(=O)n2C)CC1,Potency,[1],inactive
same,Potency,[2],inactive
C=CCn1c(=O)c2c(nc(-c3ccc(S(=O)(=O)O)cc3)n2C)n(C)c1=O,Potency,[1],inactive
same,Potency,[2],inactive
CCN1C(=O)C=CC1=O,Potency,[1],inactive
same,Potency,[2],inactive
NS(=O)(=O)c1cccc2c1c([N+](=O)[O-])cc1nc(O)c(O)nc12,Potency,[1],inactive
same,Potency,[2],inactive
O=C1Cc2c([nH]c3ccc(Br)cc23)-c2ccccc2N1,Potency,[1],inactive
same,Potency,[2],inactive
COc1ccc(NC(=O)c2ccc(-c3ccc(-c4noc(C)n4)cc3C)cc2)cc1N1CCN(C)CC1,Potency,[1],inactive
same,Potency,[2],inactive
CSC(=N)N,Potency,[1],inactive
same,Potency,[2],inactive
C#CC(N)CCC(=O)O (centres undefined),Potency,[1],inactive
same,Potency,[2],inactive
O=c1cc(-c2ccccc2)[nH]c2nc(Cl)ccc12,Potency,[1],inactive
same,Potency,[2],inactive
O=C(O)C1=CCNCC1,Potency,[1],inactive
same,Potency,[2],inactive
COc1cc([C@@H]2c3cc4c(cc3[C@H](O)C3COC(=O)[C@@H]32)OCO4)cc(OC)c1OC (some centres undefined),Potency,[1],inactive
same,Potency,[2],inactive
COc1ccccc1N1CCN(CCCCNC(=O)c2ccc3ccccc3c2)CC1,Potency,[1],inactive
same,Potency,[2],inactive
NOCC(=O)O,Potency,[1],inactive
same,Potency,[2],inactive
CC(C)[C@@H]1CC[C@@H](C)C[C@@H]1P(=O)(c1ccccc1)c1ccccc1,Potency,[1],inactive
same,Potency,[2],inactive
COc1cc(N)c(Cl)cc1C(=O)OCCN1CCCCC1,Potency,[1],inactive
same,Potency,[2],inactive
C[C@@]1(C2CCCC2)Cc2cc(OCC(=O)O)c(Cl)c(Cl)c2C1=O,Potency,[1],inactive
same,Potency,[2],inactive
O=C(O)c1cc(=O)cc(C(=O)O)[nH]1,Potency,[1],inactive
same,Potency,[2],inactive
CC(N)(Cc1ccc(O)cc1)C(=O)O (centres undefined),Potency,[1],inactive
same,Potency,[2],inactive
N#CC(C#N)=C(N)/C(C#N)=C/c1ccc(O)cc1,Potency,[1],inactive
same,Potency,[2],inactive
COC(=O)C1=C(C)NC(C)=C([N+](=O)[O-])C1c1ccccc1C(F)(F)F (centres undefined),Potency,[1],inactive
same,Potency,[2],inactive
CC(C)NC[C@H](O)COc1cccc2ccccc12,Potency,[1],inactive
same,Potency,[2],inactive
C[C@](Cc1ccc(O)c(O)c1)(NN)C(=O)O,Potency,[1],inactive
same,Potency,[2],inactive
CN1Cc2sccc2C(c2ccc(O)c(O)c2)C1 (centres undefined),Potency,[1],inactive
same,Potency,[2],inactive
NC(=Nc1ccccc1)NC(=O)c1nc(Cl)c(N)nc1N,Potency,[1],inactive
same,Potency,[2],inactive
Cn1c(=O)[nH]c2ncn(C)c2c1=O,Potency,[1],inactive
same,Potency,[2],inactive
NC(=O)c1cc[n+](CC2=C(C(=O)O)N3C(=O)[C@@H](NC(=O)[C@@H](c4ccccc4)S(=O)(=O)[O-])[C@H]3SC2)cc1,Potency,[1],4.53 µM (active) and 28.2 µM (active)
same,Potency,[2],inactive
CC(C)NC[C@H](O)COc1ccc(CC(N)=O)cc1,Potency,[1],inactive
same,Potency,[2],inactive
same,outcome,[3],inactive
same,Potency,3D7,inactive
same,Potency,7G8,inactive
same,outcome,AA1029,inactive
same,outcome,AS120,inactive
same,Potency,ATS189,inactive
same,outcome,ATS95,inactive
CC(C)(C)NCC(O)COc1cccc2[nH]c(=O)[nH]c12 (centres undefined),Potency,[1],inactive
same,Potency,[2],inactive
CN(C)C(=O)/N=N/C(=O)N(C)C,Potency,[1],inactive
same,Potency,[2],inactive
Fc1ccc(CN(C2=NCCN2)c2c(Cl)cccc2Cl)cc1,Potency,[1],inactive
same,Potency,[2],inactive
CC(C)C[C@H](NC(=O)C1OC1C(=O)O)C(=O)NCCCCN=C(N)N (some centres undefined),Potency,[1],inactive
same,Potency,[2],inactive
NC(=O)CNCCC(c1ccccc1)c1ccccc1,Potency,[1],inactive
same,Potency,[2],inactive
O=C1OC(=O)C2C3CCC(O3)C12 (centres undefined),Potency,[1],inactive
same,Potency,[2],inactive
NC(C(=O)N[C@@H]1C(=O)N2C(C(=O)O)=C(Cl)CS[C@H]12)c1ccccc1 (some centres undefined),Potency,[2],inactive
CC[N+](CC)(CC)CC(=O)Nc1c(C)cccc1C,Potency,[1],inactive
same,Potency,[2],inactive
